Reference: PubChem BioAssay
Active and inactive are the calls of the source.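 How the source made its calls, unless noted: active means compounds lowering colon cancer cell viability after pretreatment blocking the GSK3B kinase; inactive means the rest.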

Experiments:
[1] = stimulators of nuclear beta-catenin in C2C12, primary screen, imaging, WNT3A-conditioned medium, mouse C2C12, NPC library (AID 1117326; in the data active means nuclear beta-catenin stimulation mostly above about 4.2%, no sharp cut-off; inactive means mostly below about 10%; further: reference of the scale not given here); conditions: stronger effect = higher value
[2] = stimulators of insulin release from INS-1E, primary screen, cell-based, 5 mM glucose, NPC library (AID 1117329;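 active means compound raises insulin release from rat beta cells at 5 mM glucose, no numeric limit stated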; further: reference of the scale not given here); conditions: rat INS-1E insulin secretion, at 10 µM, stronger effect = higher value
[3] = growth inhibition of GSK3B-pretreated HCT116 cells – cell-based, CellTiter-Glo, 0.2 to 20 µM (AID 1117336); conditions: HCT116 viability after GSK3B inhibitor, at 20 µM, stronger effect = higher value
[4] = inhibition of endothelial tube formation, primary screen, imaging, VEGF stimulated, CD31 staining, tube area, NPC library (AID 1117340;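 active means compound that reduces growth-factor-driven endothelial tube area in a mixed cell culture, no cutoff stated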); conditions: VEGF-stimulated ADSC/ECFC co-culture, at 10 µM, stronger effect = higher value
[5] = glucagon-like peptide 1 release enhancers, primary assay, NCI-H716 cell line, NPC library (AID 1117341;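 active means compound raises GLP1 secretion from the human gut endocrine cells, with no numeric limit stated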; further: reference of the scale not given here); conditions: NCI-H716 cells, at 10 µM, stronger effect = higher value
[6] = HCT116 colon cancer cell growth inhibition, primary screen, CellTiter-Glo luminescence, NPC library (AID 1117342;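 active means compounds that lower survival of HCT116 colon cancer cells in the luminescence readout, no numeric limit stated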); conditions: at 20 µM (top of the series)
[7] = CellTiter-Glo luminescent readout of SW480 viability loss, NPC library primary (AID 1117343;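 active means compounds that lower viability of the colon cancer cells in the luminescence readout, with no numeric limit stated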); conditions: CellTiter-Glo luminescence; at 20 µM (top of the series)
[8] = decreased DLD-1 cellular survival, CellTiter-Glo luminescent readout, NPC compound collection, primary HTS (AID 1117346;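 active means compounds that lower survival of DLD-1 colon cancer cells in the luminescence readout, no cutoff given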); conditions: DLD-1 viability, CellTiter-Glo luminescence; at 20 µM (top of the series)

| Structure (SMILES) | nuclear beta-catenin stimulation ([1]; at 10 µM) | nuclear beta-catenin stimulation ([1]; stimulation, at 2 µM) | insulin secretion stimulation [2] | viability decrease [3] | tube area decrease [4] | GLP1 secretion stimulation [5] | inhibition of viability [6] | viability decrease (inhibition) [7] | viability decrease (inhibition) [8] |
| --- | --- | --- | --- | --- | --- | --- | --- | --- | --- |
| O=C(C1CCCCC1)N1CC(=O)N2CCCc3ccccc3C2C1 (stereo not drawn) | 1.4% (inactive) | 2.7% | 0.6% (inactive) | 6.6% (inactive) | 12.9% (inactive) | 5.2% (inactive) | -9.2% (inactive) | -250% (inactive) | -3.1% (inactive) |
| O=C(CCN1CCN(CCO)CC1)N1c2ccccc2Sc2ccc(C(F)(F)F)cc21 | 2.5% (inactive) | 1.4% | 8.2% (inactive) | 50.2% (active) | 25.8% (inactive) | 2.4% (inactive) | 49.2% (inactive) | 96.4% (active) | 58.8% (active) |
| CCCCCCCCCCC(CO)CCCCCCCC (stereo not drawn) | -0.6% (inactive) | -0.4% | -0.5% (inactive) | 11.5% (inactive) | -3.9% (inactive) | -4% (inactive) | 5.07% (inactive) | 14.5% (inactive) | -17.6% (inactive) |
| CN1C(CSCC(F)(F)F)Nc2cc(Cl)c(S(N)(=O)=O)cc2S1(=O)=O (stereo not drawn) | -0.4% (inactive) | -1.1% | 6.7% (inactive) | -2.8% (inactive) | -10.7% (inactive) | 1.3% (inactive) | 30.1% (inactive) | -4.4% (inactive) | -7.1% (inactive) |
| O=C(O)COc1nn(Cc2ccccc2)c2ccccc12 | -0.5% (inactive) | 2.2% | -0.7% (inactive) | 3.8% (inactive) | -13% (inactive) | 1.7% (inactive) | 8.1% (inactive) | 12.1% (inactive) | 8.6% (inactive) |
| O=C(/C=C/c1ccccc1)NCCO | 1.1% (inactive) | 1.4% | -2.3% (inactive) | -9.8% (inactive) | 26.7% (inactive) | -1.5% (inactive) | 12.9% (inactive) | -3.5% (inactive) | -16.4% (inactive) |
| C[C@H]1NCc2cc(-c3ccc4c(=O)c(C(=O)O)cn(C5CC5)c4c3OC(F)F)ccc21 | 4.5% (inactive) | 1.3% | 0.3% (inactive) | 2.4% (inactive) | 9.5% (inactive) | -0.7% (inactive) | 20.1% (inactive) | -3.4% (inactive) | 2.9% (inactive) |
| CCOC(=O)NNc1ccc(N(CC)CC(C)O)nn1 (stereo not drawn) | -1.1% (inactive) | 0.1% | 0.3% (inactive) | -1% (inactive) | -17.2% (inactive) | 1.1% (inactive) | 6.1% (inactive) | 2.6% (inactive) | 1% (inactive) |
| CC(C)(C)C1CCC(CC2=C(O)c3ccccc3C(=O)C2=O)CC1 (stereo not drawn) | 2% (inactive) | -0.5% | -0.2% (inactive) | 110% (active) | 109% (active) | 5.8% (inactive) | 106% (active) | 140% (active) | 98.4% (active) |
| Cc1ncc(COP(=O)(O)O)c(C=O)c1O | -1.1% (inactive) | -0.2% | -0.8% (inactive) | 9.5% (inactive) | -0.4% (inactive) | -1.1% (inactive) | 4.63% (inactive) | -1.4% (inactive) | 3.4% (inactive) |
| O=C(O)CC(O)C(=O)O (stereo not drawn) | 6% (inactive) | 0% | -0.5% (inactive) | -6% (inactive) | 1.8% (inactive) | 1.3% (inactive) | -8.5% (inactive) | 13.3% (inactive) | -7.65% (inactive) |
| Nc1nc2ccccc2n1Cc1ccc(F)cc1 | 0.8% (inactive) | -2% | 0.8% (inactive) | 56.4% (active) | 15.1% (inactive) | -0.6% (inactive) | 74.9% (active) | 84% (active) | 43% (inactive) |
| COc1cc2nc(Cl)nc(N)c2cc1OC | 0.1% (inactive) | -1.5% | 2.8% (inactive) | 13.3% (inactive) | 9.3% (inactive) | 0.6% (inactive) | 22.3% (inactive) | -4.5% (inactive) | 21.8% (inactive) |
| CCCCOC(=O)CCCCCCCCC(=O)OCCCC | 1.4% (inactive) | 1% | 2.4% (inactive) | 10.4% (inactive) | 3.7% (inactive) | 1.9% (inactive) | 13.3% (inactive) | -9.1% (inactive) | 7.6% (inactive) |
| CCCN(CCc1cccs1)[C@H]1CCc2c(O)cccc2C1 | 0.6% (inactive) | -2.2% | 8.95% (inactive) | 48.4% (inactive) | 0.6% (inactive) | 2.4% (inactive) | 65.2% (active) | 30.3% (inactive) | 9.7% (inactive) |
| Cc1c(Cn2ccnc2)c2ccccc2n1CCC(=O)O | 0.7% (inactive) | 2.7% | -0.1% (inactive) | 108% (active) | -6.9% (inactive) | -1.3% (inactive) | 103% (active) | 79.6% (active) | 60.9% (active) |
| CC1(S(=O)(=O)O)CC(=O)c2ccccc2C1=O (stereo not drawn) | 30.3% (inactive) | -0.2% | -0.7% (inactive) | 98.8% (active) | 54.7% (active) | 1.2% (inactive) | 99.2% (active) | 102% (active) | 102% (active) |
